In PubChem BioAssay (Tox21):
Where “and” joins values, the source holds several entries; their conditions need not be identical. Identical values can stand only once. Inconclusive results are not listed. Calls of active or inactive are those of the source. Unless noted, calls follow the shape of the dose curve; as a rule, active = well fitted curve in the direction sought with a large enough effect in the repeat runs; inconclusive = weak or mixed curves; inactive = no such curve, though single readings can be large; an effect the other way counts as inactive or inconclusive.

What was measured:
[1] = qHTS assay to identify small molecule agonists of H2AX (AID 1224845; active = well fitted activation curve with a large enough effect in the signal ratio in the repeat runs, not every such curve was filed as active; the % refers to the signal ratio)
Method in brief: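 Wild-type CHO-K1 cells, plated overnight, exposed 3hr at 37C to 15 concentrations (0.76% DMSO final). Lysed, then HTRF anti-pH2AX (S139) cryptate and anti-H2AX-d2 antibodies, 24 hr room temperature; 665/620 nm emission read.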

[2] = qHTS assay to identify small molecule agonists of the hypoxia (HIF-1) signaling pathway (AID 1224846; active = well fitted activation curve with a large enough effect in the signal ratio in the repeat runs, not every such curve was filed as active; the % refers to the signal ratio)
Method in brief: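 Measured by blue/green FRET after loading CCF4-AM: beta-lactamase expressed from a hypoxia response element in ME-180 cells. Test agents were delivered in DMSO and left 17 hrs; cells had been plated 5 hrs earlier in low-serum (0.5% dialyzed FBS) medium.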

[3] = qHTS assay to identify small molecule agonists of H2AX - cell viability counter screen (AID 1224847; calls by dose curve; also: top concentration of the series differs between compounds; nearly all actives have a fitted effect of over 30% in size)
Method in brief: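 For this counter screen, overnight-attached CHO-K1 cells received test compounds (15 concentrations, 0.76% DMSO final); 3 hr later at 37C, CellTiter-Glo reagent was added and luminescence recorded after 30 min at room temperature.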

[4] = qHTS RealTime-Glo MT Cell Viability Assay in HepG2 cells - 24 hour (AID 1224867); also: nearly all actives have a fitted effect of over 50% in size
Method in brief: (§1)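 Tox21 10K library screened in qHTS format on HepG2 cells carrying RealTime-Glo reagents. Compounds were added after a 5 h preincubation, and the luminescent signal from continuous culture was measured repeatedly during 40 h treatment.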

[5] = qHTS RealTime-Glo MT Cell Viability Assay in HEK293 cells - 32 hour (AID 1224868); also: top concentration of the series differs between compounds; nearly all actives have a fitted effect of over 50% in size
Method in brief: (§2)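 Luminescence generated by NanoLuc from substrate produced by living HEK293 cells served as the viability signal. Each value reflects the reading at its stated time point during continuous 40 h compound exposure at 37 C.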

[6] = A CellTox Green Cytotoxicity Assay to monitor cytotoxicity in HEK293 cells - 0 hour (AID 1224869); also: nearly all actives have a fitted effect of over 50% in size
Method in brief: (§3)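 Each value comes from one timepoint of a single continuous run in which HEK293 cells with CellTox Green were exposed to compound for up to 40 h at 37 C, dye fluorescence rising with cell death.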

[7] = qHTS RealTime-Glo MT Cell Viability Assay in HepG2 cells - 40 hour (AID 1224870); also: nearly all actives have a fitted effect of over 50% in size
Method in brief: (§4)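 HepG2 cells (600/well) mixed with RealTime-Glo MT reagent, settled 5 h at 37 C/5% CO2 before compound addition. Nonlytic NanoLuc luminescence from viable-cell prosubstrate reduction read repeatedly during 40 h treatment at 37 C.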

[8] = A CellTox Green Cytotoxicity Assay to monitor cytotoxicity in HEK293 cells - 40 hour (AID 1224871); also: nearly all actives have a fitted effect of over 45% in size
Method in brief: as §3

[9] = qHTS RealTime-Glo MT Cell Viability Assay in HEK293 cells - 16 hour (AID 1224872)
Method in brief: as §2

[10] = qHTS RealTime-Glo MT Cell Viability Assay in HepG2 cells - 8 hour (AID 1224873); also: nearly all actives have a fitted effect of over 55% in size
Method in brief: as §4

[11] = qHTS RealTime-Glo MT Cell Viability Assay in HEK293 cells - 40 hour (AID 1224874); conditions: RealTime-Glo luminescence; max response: hits give low values; also: nearly all actives have a fitted effect of over 50% in size
Method in brief: (§5)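 qHTS format; HEK293 cells with NanoLuc/prosubstrate reagent, 37 C/5% CO2 for 5 h pre-dosing; compounds 23 nL in DMSO; luminescence at each time point reflects viable cells.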

[12] = A CellTox Green Cytotoxicity Assay to monitor cytotoxicity in HEK293 cells - 24 hour (AID 1224875); also: nearly all actives have a fitted effect of over 45% in size
Method in brief: as §3

[13] = A CellTox Green Cytotoxicity Assay to monitor cytotoxicity in HepG2 cells - 16 hour (AID 1224876); also: nearly all actives have a fitted effect of over 45% in size
Method in brief: (§6)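 Continuous culture of HepG2 cells with a membrane-impermeant DNA dye; rising fluorescence marks dead cells. Compound exposure lasted up to 40 h at 37 C, with reads every 8 h from 0 h.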

[14] = qHTS RealTime-Glo MT Cell Viability Assay in HepG2 cells - 32 hour (AID 1224877); also: nearly all actives have a fitted effect of over 55% in size
Method in brief: as §1

[15] = A CellTox Green Cytotoxicity Assay to monitor cytotoxicity in HepG2 cells - 24 hour (AID 1224878); also: nearly all actives have a fitted effect of over 45% in size
Method in brief: as §6

[16] = A CellTox Green Cytotoxicity Assay to monitor cytotoxicity in HepG2 cells - 40 hour (AID 1224879); also: nearly all actives have a fitted effect of over 40% in size
Method in brief: as §6

[17] = qHTS RealTime-Glo MT Cell Viability Assay in HEK293 cells - 0 hour (AID 1224880)
Method in brief: as §5

[18] = qHTS assay to identify small molecule antagonists of the estrogen related receptor (ERR) signaling pathway from Tox21 library (AID 1224848); also: nearly all actives have a fitted effect of over 50% in size
Method in brief: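 Luminescent reporter read-out (ONE-Glo) from NTP's ERR cell line after 18 h treatment at 37 C with DMSO-dissolved Tox21 compounds; cells pre-plated 6 h beforehand at 2,000 per well.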

[19] = qHTS assay to identify small molecule agonists of the estrogen related receptor (ERR) signaling pathway from Tox21 library (AID 1224849; calls by dose curve; also: nearly all actives have a fitted effect of over 15% in size); conditions: ERR reporter cell line, ONE-Glo luciferase, 18 h
Method in brief: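 We plated ERR reporter cells, waited 6 h, added compounds in DMSO by pin tool and incubated them 18 h at 37 C. ONE-Glo was then added and luminescence read after 30 min.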
% is scaled to controls: 0 for no effect and ±100 for the full control effect.

CCCCCCCCC(=O)O
inactive: Potency [1] | outcome [2] | Potency [3] | Potency [4] | Potency [5] | Potency [6] | Potency [7] | Potency [8] | Potency [9] | Potency [10] | max response [11] 1.64% and 2.96% | Potency [12] | Potency [13] | Potency [14] | Potency [15] | Potency [16] | Potency [17]

Cc1ccc(C(C)C)cc1
inactive: Potency [1] | outcome [2] | Potency [3] | Potency [4] | Potency [5] | Potency [6] | Potency [7] | Potency [8] | Potency [9] | Potency [10] | max response [11] 2.75% and 28.4% | Potency [12] | Potency [13] | Potency [14] | Potency [15] | Potency [16] | Potency [17]

NCCNCCNCCN
inactive: Potency [1] | outcome [2] | Potency [3] | Potency [18] | activity change, positive = activation ([19]; at 42.5 µM (top of the series)) 0.597% | Potency [4] | Potency [5] | Potency [6] | Potency [7] | Potency [8] | Potency [9] | Potency [10] | max response [11] 2.02% and 3.6% | Potency [12] | Potency [13] | Potency [14] | Potency [15] | Potency [16] | Potency [17]

CCOC(=O)CC(=O)OCC
inactive: Potency [1] | outcome [2] | Potency [3] | Potency [4] | Potency [5] | Potency [6] | Potency [7] | Potency [8] | Potency [9] | Potency [10] | max response [11] 5.3% and 0.825% | Potency [12] | Potency [13] | Potency [14] | Potency [16] | Potency [17]

CC/C(C)=N/O
inactive: Potency [1] | outcome [2] | Potency [3] | Potency [4] | Potency [5] | Potency [6] | Potency [7] | Potency [8] | Potency [9] | Potency [10] | max response [11] 0.953% and 3.11% | Potency [12] | Potency [13] | Potency [14] | Potency [16] | Potency [17]

Cc1cc(CC(=O)O)n(C)c1C(=O)c1ccc(Cl)cc1
inactive: Potency [1] | outcome [2] | Potency [3] | Potency [4] | Potency [5] | Potency [6] | Potency [7] | Potency [8] | Potency [9] | Potency [10] | max response [11] -0.154% and 2.14% | Potency [12] | Potency [13] | Potency [14] | Potency [15] | Potency [16] | Potency [17]

Cc1ccc(Cl)cc1
inactive: Potency [1] | outcome [2] | Potency [3] | Potency [4] | Potency [5] | Potency [6] | Potency [7] | Potency [8] | Potency [9] | Potency [10] | max response [11] 3.18% and 19.9% | Potency [12] | Potency [13] | Potency [14] | Potency [16] | Potency [17]

O=C1C(N(CO)C(=O)NCO)N(CO)C(=O)N1CO (configuration not stated)
inactive: Potency [1] | outcome [2] | Potency [3] | Potency [4] | Potency [5] | Potency [6] | Potency [7] | Potency [8] | Potency [9] | Potency [10] | max response [11] 0.683% and 1.21% | Potency [12] | Potency [13] | Potency [14] | Potency [16] | Potency [17]

OCC(O)CS (configuration not stated)
inactive: Potency [1] | outcome [2] | Potency [3] | Potency [4] | Potency [5] | Potency [6] | Potency [7] | Potency [8] | Potency [9] | Potency [10] | max response [11] 14.9% and 3.08% | Potency [12] | Potency [13] | Potency [14] | Potency [15] | Potency [16] | Potency [17]

O=C1CCCCCCCCCCC1
inactive: Potency [1] | outcome [2] | Potency [3] | Potency [4] | Potency [5] | Potency [6] | Potency [7] | Potency [8] | Potency [9] | Potency [10] | max response [11] -9.58% and -0.296% | Potency [12] | Potency [13] | Potency [14] | Potency [15] | Potency [16] | Potency [17]

O=[N+]([O-])c1ccccc1C(F)(F)F
inactive: Potency [1] | outcome [2] | Potency [3] | Potency [18] | activity change, positive = activation ([19]; at 92.4 µM (top of the series)) -5.97% and 7.68% | Potency [4] | Potency [5] | Potency [6] | Potency [7] | Potency [8] | Potency [9] | Potency [10] | max response [11] 3.79% and 8.48% | Potency [12] | Potency [13] | Potency [14] | Potency [15] | Potency [16] | Potency [17]
